Laboratory results: the supplement of paper PMC6555819

The sequences below were run on RXRa homodimer (NR concentration 180 nM) (assay: PBM binding z-score (relative to random genomic background probes); higher = stronger binding; sequences stand for … in GC…GCGATTGACAGCGTAGAATGAAGG).
Outline: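 Regression normalization was applied to scanned fluorescence from custom Agilent 4×180K protein-binding microarrays. Before scanning, arrays were incubated 1 h with ligand-free nuclear receptor dimers, and binding was detected with antibodies against each partner (one per run). Binding z-scores use the random background probes as reference.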

Row | Sequence | PBM binding z-score
1 | CCTTACGGGTCACGAAGTTATAGCACGACGAGCG | 5.71
2 | TCTTGTAGATCAAGTAGGTTAAGAAAGCCTGAGT | 0.304
3 | CGTCCAAGGTCAAAGGTCCGTGAAGAGATGACGG | 6.84
4 | CCTTACGGGTCACTGACAGGTTAAAGCATTTGGA | 5.63
5 | ACTAGCAGGCCAAGGGTCACTCGAGATTAGTCCG | 4.28
6 | ATATGGAGGTTACATCCGGGTCATTCAGGCTATG | 4.23
7 | GATACAGGGTCAAGTCCAGAGTACGCGTATTGAT | 6.06
8 | ATATGTAGGTTATCGGGTCATTCAGTTTGCGCAT | 3.47
9 | ACTATTAGTTGACTTAGGGGAACCGATACGACGC | 0.583
10 | TCTTGTAGATCAGCTGGTTAAGAAAGCTGGCCAA | -0.351
11 | CTCGAAAGGTCGGTTGAGGTGAGTATGCGGATAA | 2.4
12 | CCTATTAGTTGACCATGAGGGCAACCGAAGCTCG | 0.812
13 | AGAATGAGGTTACCAATGATCAGGGAAACGCTTG | 2.62
14 | CTCGAAAGGTCGGCTGAGGTGAGTATACGGATAA | 3.44
15 | CGTCCAAGGTCAGAGAGGTCAGTGCATGCCGAGT | 5.11
16 | TCTAGTTGGTCACTGAGGTCACACACGACGGGTA | 5.14
17 | ATCTCTAGGTAACCAAGTTCACTGAATGCCGAAC | 1.36
18 | TAGCCTATGTCATTCAGGGGCCAGTATAGAAAGC | 0.203
19 | ACTAGCAGGCCAAGTTTGGGTCTCTCAAACAAAG | -0.754
20 | GTACCAAGGTGAATAGGTCGCTGATGAGTAGGCG | 1.66
21 | TCTGCTAGGGCAACGATGGTCAGCTAATCTGCTA | -0.0028
22 | CGTCCAAGGTGATAGGAGGTCAGTGAAGACAGAT | 1.88
